Data on 44 compounds can be found in the antibiotic and cytotoxicity screens of Wong et al. (2023).

Each structure is given as a SMILES string. Out of some 39,000 compounds screened, about 3,300 (8.5%) were called active. The entries come from a sample that favours actives as a whole.

This test deals with HepG2. Kind of test: cytotoxicity call (relative viability < 0.9). Particulars: 10 µM.
As for `COc1ccc(CN(C)C[C@H]2OCCCC[C@@H](C)Oc3ccc(NC(=O)Nc4c(C)noc4C)cc3C(=O)N([C@H](C)CO)C[C@@H]2C)cc1`, the cytotoxicity call was “inactive”.

For `C[C@H]1CN([C@@H](C)CO)C(=O)c2cc(NC(=O)Nc3ccccc3)ccc2O[C@H]1CN(C)Cc1ccc(C(F)(F)F)cc1`, the cytotoxicity call is “inactive”.

For `CNC[C@@H]1CC[C@@H](N)[C@@H](O[C@H]2[C@H](O)[C@@H](O[C@H]3OC[C@](C)(O)[C@H](NC)[C@H]3O)[C@H](N)C[C@@H]2N)O1`, the cytotoxicity call is “inactive”.

On to `Cc1noc(C)c1S(=O)(=O)N(C)C[C@H]1Oc2ccc(NC(=O)NC(C)C)cc2CC(=O)N([C@@H](C)CO)C[C@@H]1C`, for which the cytotoxicity call is “inactive”.

Regarding `Cn1c(=O)cc(N2CCC[C@@H](N)C2)n(Cc2cc(F)ccc2C#N)c1=O`, the cytotoxicity call was “inactive”.

Take `C[C@H](CO)N1C[C@H](C)[C@@H](CN(C)Cc2ccc(-c3ccccc3)cc2)Oc2c(NC(=O)c3ccc(-c4nccs4)cc3)cccc2C1=O`: the cytotoxicity call is “inactive”.

Consider `COc1ccc(Br)cc1S(=O)(=O)NC(=O)/C=C/c1ccccc1Cc1ccc2ccccc2c1`, for which the cytotoxicity call was “inactive”.

On to `C[C@@H]1CCCCO[C@H](CN(C)Cc2ccc(C(=O)O)cc2)[C@@H](C)CN([C@H](C)CO)C(=O)c2cc(NC(=O)c3ccccc3)ccc2O1`, for which the cytotoxicity call is “inactive”.

As to `CN1CCN(C(=O)C[C@H]2CC[C@H]3[C@H](COc4ccc(NC(=O)c5cscn5)cc4C(=O)N3C)O2)CC1`, the cytotoxicity call is “inactive”.

For `O=C(ON1C(=O)CCC1=O)c1ccccc1`, the cytotoxicity call was “inactive”.

As to `COc1ccccc1C#Cc1ccc2c(c1)O[C@@H](CN(C)Cc1cccnc1)[C@@H](C)CN([C@@H](C)CO)S2(=O)=O`, the cytotoxicity call was “active”.

Consider `C[C@@H]1CN([C@@H](C)CO)C(=O)c2cc(NS(C)(=O)=O)ccc2O[C@H]1CN(C)Cc1ccc(C(F)(F)F)cc1`, for which the cytotoxicity call is “inactive”.

As to `Cc1ccccc1S(=O)(=O)N1C[C@H](O)COC[C@@H]2O[C@H](CC(=O)N3CCC(Cc4ccccc4)CC3)CC[C@H]21`, the cytotoxicity call was “inactive”.

For the compound `S=C(SN1CCOCC1)N1CCOCC1`, the cytotoxicity call was “inactive”.

Consider `C[C@@H]1CN([C@H](C)CO)C(=O)c2c(c3ccccc3n2C)-c2ccccc2CO[C@H]1CN(C)C(=O)Nc1ccc(-c2ccccc2)cc1`, for which the cytotoxicity call was “active”.

Regarding `O=C(CN1CCOCC1)N[C@@H]1CC[C@H](CCn2cc(C3CC3)nn2)O[C@@H]1CO`, the cytotoxicity call is “inactive”.

Regarding `C[C@H](CO)N1C[C@H](C)[C@@H](CN(C)CC2CCCCC2)Oc2c(NC(=O)Nc3ccc(C(F)(F)F)cc3)cccc2C1=O`, the cytotoxicity call was “inactive”.

As for `O=C1CC[C@@H](C(=O)O)N1`, the cytotoxicity call is “inactive”.

With `C[C@@H]1CCCCO[C@@H](CN(C)Cc2ccc(Cl)c(Cl)c2)[C@@H](C)CN([C@H](C)CO)C(=O)c2cc(NC(=O)c3ccccc3)ccc2O1`, the cytotoxicity call is “inactive”.

`COc1ccc(CCNC(=O)[C@@]2(Sc3ccc(C)cc3)CC(=O)N(Cc3ccccc3C(F)(F)F)[C@@H]2c2ccc(CO)cc2)cc1`: the cytotoxicity call was “inactive”.

`CC(=O)Nc1nnc(S(N)(=O)=O)s1`: the cytotoxicity call was “inactive”.

On to `C[C@H]1CN([C@@H](C)CO)C(=O)c2cc(NC(=O)Cc3ccccc3)ccc2O[C@@H]1CN(C)C(=O)Nc1ccc(C(F)(F)F)cc1`, for which the cytotoxicity call was “inactive”.

As to `COc1ccc(NC(=O)Nc2ccc3c(c2)C(=O)N([C@@H](C)CO)C[C@@H](C)[C@H](CN(C)Cc2ccc(Oc4ccccc4)cc2)O3)cc1`, the cytotoxicity call was “inactive”.

`CC(C)NC(=O)Nc1ccc2c(c1)CC(=O)N([C@@H](C)CO)C[C@@H](C)[C@H](CN(C)Cc1ccc(-c3ccccc3)cc1)O2`: the cytotoxicity call was “inactive”.

In the case of `O=C(CN1CCOCC1)N[C@@H]1CC[C@H](CCn2cc(C3CCCC3)nn2)O[C@@H]1CO`, the cytotoxicity call was “inactive”.

Take `Cc1noc(C)c1S(=O)(=O)N(C)C[C@@H]1OCCCC[C@H](C)Oc2ccc(NS(=O)(=O)c3cn(C)cn3)cc2C(=O)N([C@H](C)CO)C[C@@H]1C`: the cytotoxicity call was “inactive”.

For the compound `Cc1noc(C)c1NC(=O)Nc1ccc2c(c1)C(=O)N([C@@H](C)CO)C[C@H](C)[C@H](CN(C)Cc1ccncc1)OCCCC[C@H](C)O2`, the cytotoxicity call was “inactive”.

Regarding `C[C@H]1CN([C@@H](C)CO)C(=O)Cc2cc(NC(=O)Cc3ccccc3)ccc2O[C@H]1CN(C)Cc1ccc(C(F)(F)F)cc1`, the cytotoxicity call is “inactive”.

Regarding `CCCNC(=O)N[C@@H]1CC[C@H](CC(=O)N2CCN(C)CC2)O[C@H]1CO`, the cytotoxicity call is “inactive”.

For `C[C@H]1CN([C@@H](C)CO)S(=O)(=O)c2ccc(C#CC3(O)CCCC3)cc2O[C@H]1CN(C)C(=O)Nc1cccc(F)c1`, the cytotoxicity call was “inactive”.

As for `C[C@H](CO)N1C[C@H](C)[C@@H](CN(C)S(=O)(=O)c2ccc(Cl)cc2)OCCCC[C@H](C)Oc2ccc(NC(=O)c3ccncc3)cc2C1=O`, the cytotoxicity call was “inactive”.

For `C[C@H](CO)N1C[C@H](C)[C@H](CN(C)Cc2ccc(C(F)(F)F)cc2)Oc2c(NC(=O)Nc3ccc4c(c3)OCO4)cccc2C1=O`, the cytotoxicity call was “inactive”.

With `C[C@H]1CCCCO[C@H](CN(C)C(=O)NC2CCCCC2)[C@@H](C)CN([C@@H](C)CO)C(=O)c2cc(NC(=O)c3ccccc3)ccc2O1`, the cytotoxicity call is “inactive”.

For the compound `CCS(=O)(=O)N1C[C@]2(CN(C2)S(=O)(=O)c2cn(cn2)C)c2c(n(c3cc(ccc23)OC)C)[C@@H]1CO`, the cytotoxicity call is “inactive”.

For the compound `COC(=O)[C@@H]1N2C(=O)[C@@H](N3CC4=C[C@@H](C5CC5)n5c(=O)n(C)c(=O)n5[C@@H]4[C@@H]3[C@@H](O)Cc3ccccc3)[C@H]2SC1(C)C`, the cytotoxicity call was “inactive”.

On to `O=C(C[C@@H]1CC[C@H]2[C@@H](COC[C@@H](O)CN2S(=O)(=O)c2cccc(Cl)c2)O1)NCc1ccc2c(c1)OCO2`, for which the cytotoxicity call was “inactive”.

`COc1ccc([Si](C)(C)[C@@H]2[C@@H](CCn3cc(CCO)nn3)O[C@]3(C(=O)N(Cc4cccc(N5C(=O)c6cccc7cccc5c67)c4)c4ccccc43)[C@H]2C)cc1`: the cytotoxicity call is “active”.

Turning to `COc1ccc(-c2cc(=O)c3c(O)cc(O)cc3o2)cc1`, the cytotoxicity call was “active”.

In the case of `O=C(O)Cn1nnnc1-c1ccc(F)cc1`, the cytotoxicity call was “inactive”.

As for `C[C@@H]1CN([C@H](C)CO)C(=O)c2cc(NC(=O)Nc3ccc(C(F)(F)F)cc3)ccc2O[C@@H]1CN(C)Cc1ccc(Oc2ccccc2)cc1`, the cytotoxicity call was “active”.

With `C[C@H]1CN([C@@H](C)CO)C(=O)c2cccc(NC(=O)C3CCOCC3)c2O[C@H]1CN(C)S(=O)(=O)c1ccccc1`, the cytotoxicity call was “inactive”.

With `C[C@@H]1CN([C@@H](C)CO)C(=O)Cc2cc(NS(=O)(=O)c3ccc(F)cc3)ccc2O[C@@H]1CN(C)Cc1ccc(Oc2ccccc2)cc1`, the cytotoxicity call is “active”.

As to `COc1cccc(C#Cc2ccc3c(c2)O[C@H](CN(C)C(=O)c2ccccn2)[C@@H](C)CN([C@H](C)CO)S3(=O)=O)c1`, the cytotoxicity call is “inactive”.

Consider `Cc1ccc(S(=O)(=O)N(C)C[C@@H]2Oc3ccc(NS(C)(=O)=O)cc3C(=O)N([C@H](C)CO)C[C@@H]2C)cc1`, for which the cytotoxicity call was “inactive”.
